# According to PubChem BioAssay:
# The source made the active and inactive calls.
# Tests used:
# [1] = target: Albumin (Bos taurus) (UniProt P02769); assay: bovine serum albumin binders on microarray, profiling panel, artefact control for SMM control protein annotation, biochemical, small-molecule microarray, Alexa647 label, 635/667 nm fluorescence (AID 1118); details: BSA-A647 binding, fluorescence 635 nm, higher = more signal;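 note: score merges 667 nm emission intensity and signal-to-noise per printed compound spot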
# [2] = small-molecule microarray binders of probe aXIP, primary screen, biochemical, NeuroSMM set, 635/667 nm fluorescence (AID 1119); details: higher = more signal, called active from +8 up or from −8 down;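 note: probe is the protein aXip251-270 applied at 1 µg/mL to compound-printed slides; binding of probe to printed compounds measured as 667 nm fluorescence plus signal to noise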
# [3] = small-molecule binders of probe aNOTCH3, primary screen, biochemical, small-molecule microarray, 635/667 nm fluorescence (AID 1120); details: higher = more signal;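 note: probe is a biotin-tagged antibody raised against NOTCH3 rather than NOTCH3 protein; score merges spot fluorescence near 667 nm with spot signal to noise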
# [4] = small-molecule binders of probe aNOTCH2, primary screen, biochemical, small-molecule microarray, 635/667 nm fluorescence (AID 1121); details: higher = more signal;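 note: score merges feature fluorescence read at 667 nm with its signal to noise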
# [5] = target: Carbonic anhydrase 2 (Homo sapiens) (UniProt P00918); assay: CAII small-molecule binders, profiling panel, biochemical, small-molecule microarray, Alexa647-labelled CAII (AID 1122); details: CAII-A647 binding fluorescence, higher = more signal
# [6] = COS7 lysate on small-molecule microarray, probe aHis, 635 nm (AID 1123); details: COS7 cell lysate, fluorescence, higher = more signal;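 note: z-score combines 667nm fluorescence intensity with signal-to-noise per printed compound spot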
# [7] = compound binding in COS7 lysate, probe aLAP1, primary screen, cell lysate, small-molecule microarray (AID 1124); details: probe aLAP1, fluorescence, higher = more signal;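 note: lysate comes from COS7 cells expressing LAP1 and is applied at 0.3 µg/mL; score merges spot fluorescence near 667 nm with signal-to-noise over triplicate slides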
# [8] = tested on: Sam68 (KHDRBS1); assay: Sam68 small-molecule binders, primary screen, biochemical, small-molecule microarray, 635 nm fluorescence (AID 1125); details: small-molecule microarray binding, higher = more signal;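 note: score merges 667 nm channel intensity with signal to noise over triplicate slides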
# [9] = tested on: Chordin-like protein 2 (CHRDL2); assay: CHRDL2 small-molecule binders, primary screen, biochemical, small-molecule microarray, 635 nm fluorescence (AID 1126); details: small-molecule microarray binding, fluorescence 635 nm; higher = more signal;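 note: printed compound slides probed with Chrdl2 protein at 4 µg/mL for 1 h at 4 C; score merges 667 nm emission intensity with signal to noise over three replicate slides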
# [10] = target: Concanavalin-A (Canavalia ensiformis) (UniProt P02866); assay: ConA small-molecule binders, primary screen, artefact control for SMM control protein annotation, biochemical, small-molecule microarray, Alexa647 label, 635 nm (AID 1127); details: ConA-A647 binding fluorescence, higher = more signal;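 note: z combines 667 nm emission intensity with signal-to-noise across three replicate slides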
# [11] = anti-His antibody binders, primary screen, artefact control for SMM control protein annotation, biochemical, small-molecule microarray, 635 nm fluorescence (AID 1128); details: anti-His Alexa647 antibody binding, higher = more signal;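 note: score merges feature fluorescence with signal-to-noise for each printed compound spot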
# [12] = tested on: Human papillomavirus type 1a E7 protein (residues 1-88); assay: HPV1a E7 small-molecule binders, primary screen, biochemical, small-molecule microarray, residues 1-88, 635 nm (AID 1129); details: small-molecule microarray binding, fluorescence 635 nm; higher = more signal
# [13] = target: Focal adhesion kinase 1 (Homo sapiens) (UniProt Q05397); assay: small-molecule microarray binders of FAK, primary screen, biochemical, 635/667 nm fluorescence, BSA, DTT (AID 1130); details: PTK2 binding, 635 nm fluorescence, higher = more signal;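 note: composite of spot emission at 667 nm and signal to noise over triplicate slides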
# [14] = tested on: Fibrinogen (Alexa647-labelled); assay: fibrinogen binders on compound microarrays, profiling panel, artefact control for SMM control-protein annotation, biochemical, small-molecule microarray, 635/667 nm fluorescence (AID 1131); details: fibrinogen-A647 binding fluorescence, higher = more signal;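 note: z-score merges 667 nm fluorescence with per-spot signal-to-noise over triplicate slides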
# [15] = target: Follistatin (Homo sapiens) (UniProt P19883); assay: follistatin binders on small-molecule microarrays, primary screen, biochemical, small-molecule microarray, 635/667 nm fluorescence (AID 1132); details: FST binding, 635 nm fluorescence, higher = more signal
# [16] = target: Fibroblast growth factor 2 (Homo sapiens) (UniProt P09038); assay: FGF2 binders on small-molecule microarrays, primary screen, biochemical, small-molecule microarray, 635/667 nm fluorescence (AID 1133); details: small-molecule microarray binding, FGF2, fluorescence 635/667; higher = more signal
# [17] = mitochondrial membrane potential change in A549 cells, profiling panel, cell-based, JC-1 fluorescence, basal, 24 h, 100 nL (AID 1138); details: higher = more signal;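 note: A549 lung adenocarcinoma cells under basal conditions with no added stimulus; test concentration not given here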
# [18] = tested on: Lefty1; assay: Lefty1 binders on small-molecule microarrays, primary screen, biochemical, small-molecule microarray, 635/667 nm fluorescence (AID 1139); details: small-molecule microarray binding, fluorescence 635/667; higher = more signal
# [19] = tested on: wheat germ agglutinin (Triticum aestivum), Alexa647-labelled; assay: wheat germ agglutinin binders on compound microarrays, profiling panel, artefact control for SMM control-protein annotation, biochemical, small-molecule microarray, 635/667 nm fluorescence (AID 1140); details: WGA-A647 binding, 635 nm fluorescence, higher = more signal;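 note: score merges 667 nm feature emission with signal to noise over triplicate slides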
# [20] = target: Luciferin 4-monooxygenase (Photinus pyralis) (UniProt P08659); assay: firefly luciferase enzyme inhibitors, primary screen, biochemical, luminescence, purified enzyme, 2006 set (AID 1141); details: SteadyGlo luminescence, 30 min, higher = more signal, called active from +8 up or from −8 down;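 note: cell-free assay with purified firefly luciferase at 100 ng per well in PBS; test concentration not given here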
# Luciferin 4-monooxygenase (Photinus pyralis), sequence (P08659 whole entry, looked up): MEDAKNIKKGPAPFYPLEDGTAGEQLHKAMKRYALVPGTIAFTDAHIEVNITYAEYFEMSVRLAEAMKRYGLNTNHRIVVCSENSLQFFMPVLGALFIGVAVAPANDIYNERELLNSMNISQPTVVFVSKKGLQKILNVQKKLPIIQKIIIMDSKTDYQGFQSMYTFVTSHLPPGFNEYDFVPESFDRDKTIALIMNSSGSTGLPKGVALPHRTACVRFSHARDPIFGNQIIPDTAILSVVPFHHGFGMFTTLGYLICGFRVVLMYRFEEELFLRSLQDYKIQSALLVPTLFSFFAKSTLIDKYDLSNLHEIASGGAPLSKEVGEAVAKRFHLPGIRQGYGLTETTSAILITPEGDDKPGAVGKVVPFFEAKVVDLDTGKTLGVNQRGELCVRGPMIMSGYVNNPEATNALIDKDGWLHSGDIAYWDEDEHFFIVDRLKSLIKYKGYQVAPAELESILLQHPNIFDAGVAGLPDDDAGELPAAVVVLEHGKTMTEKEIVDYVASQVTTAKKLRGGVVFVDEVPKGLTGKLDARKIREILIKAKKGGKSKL
# Albumin (Bos taurus), sequence (P02769 whole entry, looked up): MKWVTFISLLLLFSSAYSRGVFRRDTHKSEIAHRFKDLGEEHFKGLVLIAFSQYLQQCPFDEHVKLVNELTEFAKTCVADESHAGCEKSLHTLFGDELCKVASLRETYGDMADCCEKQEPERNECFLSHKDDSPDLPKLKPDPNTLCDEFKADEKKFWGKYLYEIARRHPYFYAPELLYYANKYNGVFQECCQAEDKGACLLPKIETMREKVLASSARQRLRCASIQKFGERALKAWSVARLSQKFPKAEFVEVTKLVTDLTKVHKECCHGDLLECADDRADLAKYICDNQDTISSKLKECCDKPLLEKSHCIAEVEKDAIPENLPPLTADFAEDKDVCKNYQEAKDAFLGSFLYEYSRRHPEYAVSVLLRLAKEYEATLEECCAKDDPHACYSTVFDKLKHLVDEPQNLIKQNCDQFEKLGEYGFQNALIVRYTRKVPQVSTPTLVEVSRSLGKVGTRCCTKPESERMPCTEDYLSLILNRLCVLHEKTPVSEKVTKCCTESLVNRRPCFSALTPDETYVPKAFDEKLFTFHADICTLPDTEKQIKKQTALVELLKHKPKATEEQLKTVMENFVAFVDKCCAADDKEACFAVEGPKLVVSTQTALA
# Concanavalin-A (Canavalia ensiformis), sequence (P02866 whole entry, looked up): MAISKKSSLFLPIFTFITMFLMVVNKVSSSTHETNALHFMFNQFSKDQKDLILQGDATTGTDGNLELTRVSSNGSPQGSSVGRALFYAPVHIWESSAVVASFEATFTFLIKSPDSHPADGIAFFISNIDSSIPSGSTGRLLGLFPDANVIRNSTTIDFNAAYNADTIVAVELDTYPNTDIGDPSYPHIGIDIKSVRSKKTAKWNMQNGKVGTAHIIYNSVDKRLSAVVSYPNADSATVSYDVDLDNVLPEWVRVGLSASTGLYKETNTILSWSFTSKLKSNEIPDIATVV
# Fibroblast growth factor 2 (Homo sapiens), sequence (P09038 whole entry, looked up): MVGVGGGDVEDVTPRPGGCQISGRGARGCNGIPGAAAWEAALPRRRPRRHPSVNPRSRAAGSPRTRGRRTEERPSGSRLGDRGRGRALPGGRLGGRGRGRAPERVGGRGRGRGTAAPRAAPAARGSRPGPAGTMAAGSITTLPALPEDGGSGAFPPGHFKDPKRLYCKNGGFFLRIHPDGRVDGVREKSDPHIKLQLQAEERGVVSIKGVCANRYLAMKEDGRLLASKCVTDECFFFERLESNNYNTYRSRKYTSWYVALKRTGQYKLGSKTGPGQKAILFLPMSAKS
# Follistatin (Homo sapiens), sequence (P19883 whole entry, looked up): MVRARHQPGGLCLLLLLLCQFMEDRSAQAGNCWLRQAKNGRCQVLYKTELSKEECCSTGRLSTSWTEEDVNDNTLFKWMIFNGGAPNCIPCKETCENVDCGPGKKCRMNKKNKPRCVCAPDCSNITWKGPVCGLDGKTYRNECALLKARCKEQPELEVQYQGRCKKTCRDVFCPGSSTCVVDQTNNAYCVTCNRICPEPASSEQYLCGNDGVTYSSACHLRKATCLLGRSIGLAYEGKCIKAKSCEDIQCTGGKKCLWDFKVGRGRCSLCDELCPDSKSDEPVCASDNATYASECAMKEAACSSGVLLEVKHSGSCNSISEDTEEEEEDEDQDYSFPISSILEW
# Focal adhesion kinase 1 (Homo sapiens), sequence (Q05397 whole entry, looked up): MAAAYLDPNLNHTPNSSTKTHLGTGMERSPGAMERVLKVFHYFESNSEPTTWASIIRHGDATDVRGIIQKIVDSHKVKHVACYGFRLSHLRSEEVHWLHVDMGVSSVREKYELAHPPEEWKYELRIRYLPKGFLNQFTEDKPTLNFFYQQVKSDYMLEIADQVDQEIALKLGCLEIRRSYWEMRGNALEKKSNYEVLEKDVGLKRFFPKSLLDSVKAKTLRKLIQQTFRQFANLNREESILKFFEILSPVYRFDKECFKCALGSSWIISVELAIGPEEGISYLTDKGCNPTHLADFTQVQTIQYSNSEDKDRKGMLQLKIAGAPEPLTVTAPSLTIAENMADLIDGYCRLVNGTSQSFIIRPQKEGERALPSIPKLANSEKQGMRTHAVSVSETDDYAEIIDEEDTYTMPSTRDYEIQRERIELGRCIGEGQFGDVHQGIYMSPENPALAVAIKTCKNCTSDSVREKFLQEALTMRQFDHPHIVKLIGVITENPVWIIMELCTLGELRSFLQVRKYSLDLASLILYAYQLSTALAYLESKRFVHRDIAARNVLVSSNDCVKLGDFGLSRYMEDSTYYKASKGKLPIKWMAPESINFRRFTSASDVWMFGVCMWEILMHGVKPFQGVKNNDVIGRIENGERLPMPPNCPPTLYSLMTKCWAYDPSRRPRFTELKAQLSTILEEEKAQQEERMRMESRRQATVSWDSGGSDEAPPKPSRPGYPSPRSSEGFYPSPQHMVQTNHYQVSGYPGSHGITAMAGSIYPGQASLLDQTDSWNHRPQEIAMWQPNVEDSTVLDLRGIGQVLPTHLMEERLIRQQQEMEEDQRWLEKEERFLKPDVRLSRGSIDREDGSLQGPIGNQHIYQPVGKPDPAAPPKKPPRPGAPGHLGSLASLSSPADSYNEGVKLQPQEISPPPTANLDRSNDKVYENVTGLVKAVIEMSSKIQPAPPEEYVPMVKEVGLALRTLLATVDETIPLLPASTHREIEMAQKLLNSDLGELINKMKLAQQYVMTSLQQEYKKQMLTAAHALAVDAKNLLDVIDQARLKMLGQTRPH
SMILES,composite z-score [1],composite Z-score [2],composite z-score [3],composite z-score [4],composite z-score [5],composite z-score [6],composite z-score [7],composite z-score [8],composite z-score [9],composite z-score [10],composite z-score [11],composite z-score [12],composite z-score [13],composite z-score [14],composite z-score [15],composite z-score [16],z-score [17],composite z-score [18],composite z-score [19],z-score [20]
C=CC[C@@H]1C=C[C@H](ON=CC[C@@H]2C=C[C@H](OC(C)=O)[C@@H](COC(C)=O)O2)[C@@H](CO)O1,0.0919,-0.0027 (inactive),0.164,0.0219,0.197,0.312,0.0839,1.29,0.441,0.823,1.37,0.915,-0.0825,0.991,0.538,0.945,-0.0536,0.918,0.566,0.328 (inactive)
CC(C)CN1CCc2nc(-c3ccccc3)c3c(c2C1)CO[C@@H](C)C3,0.729,-0.548 (inactive),0.0636,0.0341,0.465,0.798,0.0322,1.29,0.53,1.11,0.454,1.16,0.741,0.756,0.785,0.525,0.0232,0.923,0.963,-0.628 (inactive)
CC(C)=NOC(C)CN1CCCCc2nc(C)c(C)cc21 (stereo not given),0.673,0.761 (inactive),0.169,-0.0859,0.418,0.951,0.045,0.313,0.732,0.109,0.734,-0.368,-0.368,0.755,0.886,0.234,0.23,0.603,-0.0583,-0.327 (inactive)
CC=CC1=C(CO)[C@H](O)[C@H]2O[C@H]2[C@@H]1O,-0.0712,0.0296 (inactive),0.213,-0.141,0.17,-0.394,-0.599,0.269,0.753,0.0361,0.343,0.23,-0.401,-0.0599,0.937,0.45,-0.537,0.911,-0.0224,-0.0811 (inactive)
CCOC(=O)[C@H](Cc1ccccc1)NC(=O)CCC1CC(OC(=O)NCCc2ccc(F)cc2)CC2(CCCC(COC(=O)NCCC(C)C)O2)O1 (stereo not given in full),0.508,1.05 (inactive),0.0939,-0.114,0.28,1.17,-0.0236,1.31,0.0858,0.831,1.05,1.12,0.156,0.871,0.967,1.02,0.833,0.743,0.381,0.553 (inactive)
C[C@@H]1CC[C@H]2C(=O)O[C@@H](COc3ccc(C(C)(C)C)cc3)CN2[C@H]1c1ccc(Br)cc1,0.425,0.289 (inactive),-0.0663,-0.164,-0.0795,1.39,0.21,0.292,0.329,0.721,-0.0988,-0.153,-0.171,0.407,0.0252,0.0914,0.784,0.135,0.0196,0.104 (inactive)
COc1ccc(COC(=O)NN=C2C[C@@H](O)[C@@H](O)[C@@H]3[C@@H]4C(=O)N([C@@H](C)c5ccccc5)C(=O)[C@@H]4CC[C@H]23)cc1,0.434,-0.259 (inactive),0.24,0.867,-0.277,0.232,-0.266,-0.638,-0.217,0.0744,-0.485,-0.521,-0.393,-0.137,-0.528,-0.509,-0.419,-0.794,0.271,0.779 (inactive)
COC(=O)[C@H](C)NC(=O)CCC1CC(OC(=O)NCCc2ccc(F)cc2)CC2(CCCC(COC(=O)NCCc3ccccc3OC)O2)O1 (stereo not given in full),0.335,0.353 (inactive),-0.0288,-0.0061,0.244,1.25,0.0635,1.29,0.559,0.924,0.706,1.12,0.0694,0.733,1.18,0.591,0.625,0.554,0.432,0.484 (inactive)
O=C1C=C[C@@H](O)[C@@H]2[C@@H]3C(=O)N(Cc4ccc5c(c4)OCO5)C(=O)[C@@H]3CC[C@@H]12,0.147,-0.88 (inactive),0.123,-0.0567,-0.137,0.163,0.129,0.627,0.761,0.748,0.314,0.867,0.185,0.546,0.382,0.569,-0.635,0.585,0.0599,-0.276 (inactive)
